# In PubChem BioAssay AID686978 (National Center for Advancing Translational Sciences (NCATS), 2013):
# In all, about 420,000 compounds went through this assay and about 64,000 (15%) were called active. Inconclusive results (about 27%) are left out. A selection follows. A number with no mark means an inactive call. Calls follow the shape of the dose curve; as a rule, active = well fitted inhibition curve with a large enough effect; inconclusive = small, poorly fitted or top-dose-only effect; inactive = flat fitted curve, though single readings scatter.
# Assay: qHTS for Inhibitors of human tyrosyl-DNA phosphodiesterase 1 (TDP1): qHTS in cells in absence of CPT; also: nearly all actives have a fitted effect of over 55% in size
# Conditions: DT40 Tdp1-/- hTDP1 cells, no CPT, ATP luminescence, 48 h; activity change, negative = growth inhibition: at 46.2 µM (top of the series)
# Summary of the method: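 Growth kinetics read by CellTiter-Glo luminescence after ≥48 hr at 37 °C. Cells: DT40 Tdp1-/- stably carrying human TDP1, 400 per well, compound exposure in the absence of CPT (DMSO vehicle).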
# % is scaled to controls: 0 for no effect and ±100 for the full control effect; potency is read from the fitted curve at half-maximal effect.
SMILES,"activity change, negative = growth inhibition",Potency
CCn1c(=S)sc2c(=O)n(CC(=O)Nc3ccc(OC)cc3)c(C)nc21,8.25%,–
Cc1cnc(C(=O)N2CCCC(N3CCN(c4ccccc4F)CC3)C2)cn1 (stereo not drawn),-24.2%,–
Cc1cccc(OCC(=O)Nc2ccccc2F)c1,-15%,–
CCOC(=O)C1=C(C)N=c2s/c(=C\C(=O)OC)c(=O)n2C1c1ccc(OC)cc1 (stereo not drawn),-18.9%,–
Cc1cccc(NC(=S)N2CCC(C(=O)c3ccc(F)cc3)CC2)c1,–,13 µM (active)
Cc1ccc(SCC(=O)Nc2nncs2)cc1,0.103%,–
O=S(=O)(NCCS(=O)(=O)N1CCN(c2ccccc2)CC1)c1ccc(F)cc1,-13.9%,–
CCC(=O)Nc1ccc(C)cc1-c1nc2ccccc2n(Cc2ccccc2)c1=O,-15.3%,–
C=CCn1c(COc2cccc3cccnc23)nnc1SCC(=O)OC,1.72%,–
NS(=O)(=O)c1ccc(NC(=O)COC(=O)c2ccco2)cc1,21.8%,–
Cc1cc(C)c(NC(=O)Cn2c(SCC(=O)NCc3ccccc3)nc3ccccc32)c(C)c1,–,18.4 µM (active)
O=C1c2cccc(OCC(=O)N3N=C(c4cccs4)CC3c3ccc(F)cc3)c2CCN1Cc1ccccc1 (stereo not drawn),–,9.2 µM (active)
O=C(COC(=O)c1ccc(Cl)nc1)NCc1cccs1,2.89%,–
COc1ccc(OC)c(S(=O)(=O)N2CCCC(C(=O)N3CCC(C(N)=O)CC3)C2)c1 (stereo not drawn),0.564%,–
COc1ccc(/C=C2\SC(=S)N(CCCC(=O)NC3CCCC3)C2=O)cc1OC,–,16.4 µM (active)
O=C(Nc1nonc1-c1ccc(Cl)cc1)c1ccco1,-16.8%,–
CCOc1cccc(/C(O)=C2/C(=O)C(=O)N(CCOC)C2c2ccncc2)c1 (stereo not drawn),-0.467%,–
Cc1ccc(NS(=O)(=O)c2ccc(F)cc2)nc1,-4.34%,–
Cc1ccc(C(=O)Nc2ccn(C)n2)cc1,11.8%,–
O=C(O)c1ccc(COc2c(F)c(F)cc(F)c2F)o1,18.8%,–
O=Cc1c(Cl)cccc1Cl,-0.244%,–

SMILES,"activity change, negative = growth inhibition",Potency
COc1ccccc1CNC(=O)COC(=O)c1sc(C)nc1C,-17.9%,–
CCOC(=O)c1cccc(NC(=O)C2CCCN(S(=O)(=O)c3cnc[nH]3)C2)c1 (stereo not drawn),1%,–
O=C(NCc1cccnc1)c1cc(C2CCCN(C(=O)C3CCCCC3)C2)on1 (stereo not drawn),-1.16%,–
Cc1cccc(N2CCN(C(=O)c3cccc(S(=O)(=O)N4CCc5ccccc5C4)c3)CC2C)c1 (stereo not drawn),–,7.31 µM (active)
O=C(c1ccco1)N1CCN(CC(=O)N(C2CCCCC2)C2CCS(=O)(=O)C2)CC1 (stereo not drawn),-0.389%,–
CCN(CC)c1ccc(NC(=O)CN2C(=O)c3cccnc3Oc3ccc(Cl)cc32)c(C)c1,–,13 µM (active)
Cc1nc(CNS(=O)(=O)c2cccnc2)cs1,-4.71%,–
O=C(CSc1nnc2ccc(-c3ccncc3)nn12)N1CCCCC1,13.2%,–
CN1CCN(C2Cc3ccc(Cl)cc3Sc3ccc(F)cc32)CC1 (stereo not drawn),–,18.4 µM (active)
CS(=O)(=O)c1ccccc1C(=O)Nc1ccc2sccc2c1,14.5%,–
C/C(=N\NC(=O)OC(C)(C)C)c1ccc[nH]1,-16.5%,–
Cc1ccc(C(=O)Nc2nc(-c3ccccc3)ns2)cc1,-25.5%,–
CCOC(=O)c1c(NC(=O)c2ccc(Br)o2)sc2c1CCCC2,-27.4%,–
Cc1ccccc1CS(=O)(=O)CC1(O)CCN(C(=O)c2cccc(C(F)(F)F)c2)CC1,-6.73%,–
CC(=O)Nc1ccc(NC(=S)NC(=O)c2ccc([N+](=O)[O-])c(C)c2)cc1,-9.77%,–
Cc1ccc(OC(=O)c2cc3ccccc3o2)cc1,-2.8%,–
CSc1ccccc1NC(=O)COC(=O)CCCOc1ccc(C)cc1,-4.28%,–
CC(C)CC(=O)NCC(c1ccc2c(c1)OCO2)N1CCN(c2ccc(F)cc2)CC1 (stereo not drawn),–,25.9 µM (active)
CCOC(=O)N1CCN(C(c2cccnc2)c2ccc3cccnc3c2O)CC1 (stereo not drawn),–,1.64 µM (active)
COc1ccc(CCNC(=O)COC(=O)c2ccc[nH]c2=O)cc1,2.84%,–
CC[C@]12c3[nH]c4ccc(Cl)cc4c3CCN1C(=O)[C@@H](CC(=O)NCCCOC)C[C@@H]2C(=O)N1CCN(C(=O)C2CC2)CC1,-14.3%,–

SMILES,"activity change, negative = growth inhibition",Potency
CCO[C@@H]1OC(C(=O)N2CCOCC2)=C[C@H](C)[C@H]1CCCO,-6.76%,–
COc1ccc(S(=O)(=O)N2CCC(C(=O)N3CCc4ccccc4C3)CC2)cc1OC,–,29.1 µM (active)
Cn1c(=O)sc2cc(NS(=O)(=O)c3ccc(C(C)(C)C)cc3)ccc21,-11.5%,–
C#CC(C)(C)NC(=O)CSc1nc2c(c(=O)n(C)c(=O)n2C)n1CCCC,-10.2%,–
CC(C)(C)c1ccc(C(=O)Nc2ccc3c(c2)CCCN3C(=O)c2cccs2)cc1,–,5.8 µM (active)
COc1ccc(C=C2CCC3C(CCCC34OCCO4)C2=O)cc1 (stereo not drawn),–,23.1 µM (active)
C=Cc1ccc(C(=O)N2CCCC(CCC(=O)N3CCN(c4ccccn4)CC3)C2)cc1 (stereo not drawn),-9.1%,–
COC(=O)[C@H](Cc1ccccc1)NC(=O)Nc1ccc(OC)cc1,-9.61%,–
Clc1ccc(-n2nnnc2-c2cnc(-c3ccccn3)nc2-c2cccs2)cc1,–,5.17 µM (active)
O=C(Cn1nc([N+](=O)[O-])nc1Br)NC1CCCCC1,-0.17%,–
O=C1C(C=NCC2CCCO2)=C(O)c2ccccc21 (stereo not drawn),-16.7%,–
O=C(Oc1ccccc1Cl)c1ccc(N2CCOCC2)c([N+](=O)[O-])c1,-15.9%,–
CCCc1ccc(-c2c(C)sc(NC(=O)c3ccnn3C)c2C#N)cc1,–,20.6 µM (active)
O=C(CN1C(=O)c2ccccc2S1(=O)=O)N1CCc2ccccc21,-1.33%,–
Cc1cc([N+](=O)[O-])c(N2CCC[C@@H]2C(=O)O)c([N+](=O)[O-])c1,-16.3%,–
COc1ccccc1-c1cc(C(=O)NCCCn2ccnc2)no1,-15.1%,–
CCOC(=O)C1CCN(C(=O)C2(NC(=O)Nc3cccc(F)c3)CCCCC2)CC1,-24.2%,–
COc1cccc(NC(=O)NCc2ccc(F)cc2)c1,-8.3%,–
CC(C)Cc1nnc(NC(=O)CCC(=O)Nc2ccc3cn[nH]c3c2)s1,1.32%,–
Cc1ccc(-c2nnn(CC(=O)N(Cc3ccco3)C(C(=O)NC(C)(C)C)c3ccncc3)n2)o1 (stereo not drawn),5.93%,–
COc1ccc(C2NC(=O)N(C)C3=C2C(=O)N(c2ccc(C(=O)O)cc2)C3)cc1 (stereo not drawn),-25.2%,–
